# Compound activity deposited in PubChem by National Center for Advancing Translational Sciences (NCATS).
# An excerpt weighted towards active compounds, which were near 3.6% of everything screened.
# TDP43 rescue = rescues yeast growth from TDP-43 toxicity | 1.8% of 410,000 active | TDP-43 expressing yeast growth rescue, BacTiter-Glo, 24 h | Potency, µM (titrated, usually from 46.1 µM), for inactives: top-dose growth rescue (activation), actives largely listed as activators | AID 652104; further: % of control where 0% means no effect; nearly all actives have a fitted effect of over 50% in size
#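 Yeast expressing TDP-43 (pregrown in raffinose, seeded at OD600=0.02 in galactose medium) exposed to compounds 24 hr at 30 deg C. Growth read by BacTiter-Glo luminescence; rescue of toxicity appears as increased signal.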
# FUS suppressor = FUS proteinopathy suppression in yeast. S. cerevisiae FUS-expressing, growth rescue, OD600, 24 h. Potency, µM (top dose mostly 76.6 µM), most hits filed as activators. 0.24% of 390,000 active. AID 1347120;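 further: plate controls were DMSO vehicle for no effect and reference control for full effect; nearly all actives have a fitted effect of over 55% in size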
#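 Read-out: OD at 600 nm after 24hr at 30C, reporting rescue of FUS-induced yeast toxicity. Cells at OD 0.005 in galactose (2%) minimal medium; compounds tested in a dilution series; CP55940 titration from 92uM final as control.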
# ClpP mod = qHTS Assay for Activators of ClpP; 1.9% of 340,000 active; purified B. subtilis ClpP, FRET peptide cleavage, 20 min; Potency, µM (titrated, usually from 57.5 µM), for inactives: at the highest dose activity change, negative = active; active means well fitted falling curve with a large enough effect; inconclusive means small, poorly fitted or top-dose-only effect; inactive means no such curve, though single readings can be large or run the other way; further: the source files actives as falling curves though it sought activators and does not explain the sign; nearly all actives have a fitted effect of over 65% in size
# Target sequence (P80244 whole entry, looked up): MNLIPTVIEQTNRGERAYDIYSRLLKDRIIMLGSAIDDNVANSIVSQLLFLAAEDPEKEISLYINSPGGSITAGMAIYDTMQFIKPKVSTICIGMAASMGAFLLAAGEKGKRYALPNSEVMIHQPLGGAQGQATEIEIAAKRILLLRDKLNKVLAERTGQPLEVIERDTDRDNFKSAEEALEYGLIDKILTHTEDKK
#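 Purified B. subtilis ClpP, 10 microg/mL final in Tris/HCl pH8 with KCl, BSA, glycerol and Tween-20, cleaved an Abz/nitrotyrosine-quenched decapeptide. Fluorescence (ex 320, em 430) was read at 0 and 20 min at room temperature. Delta was normalized to 5.8 microM ADEP and DMSO/no-enzyme controls.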
# Abeta yeast res = restores growth of yeast expressing A-beta42 peptide | 0.063% of 410,000 active | Potency, µM (highest dose often 46.1 µM), most hits filed as activators | yeast expressing A-beta42, growth rescue, OD600, 48 h; response scale: 0% DMSO, 100% iron-clioquinol control; further: nearly all actives have a fitted effect of over 55% in size
#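 Yeast growth medium received pinned compounds, then yeast cells expressing toxic A-beta were added; plates incubated at 30 C for 48 hr. Growth read as absorbance at 600 nm, normalized to DMSO and equimolar FeCl3 plus clioquinol controls.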
# aSyn rescue = alpha-synuclein toxicity inhibition in yeast; Yeast expressing alpha-synuclein, growth rescue, BacTiter-Glo, 24 h; AID 652106; 0.14% of 370,000 active; Potency, µM (highest dose often 46.1 µM), without a hit: at the top dose growth rescue (activation), usual class: activators; further: % of control where 0% means no effect; nearly all actives have a fitted effect of over 65% in size
#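 Rescue of yeast growth: cells expressing toxic alpha-synuclein, induced in galactose at OD600 0.02, incubated with compound 24 h at 30 C. ATP luminescence quantified growth; inhibitors of toxicity appear as activators.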
# MmCpn inh = M. maripaludis TRiC chaperonin inhibition; purified Mm-Cpn ATPase, ADP Transcreener TR-FRET; Potency, µM (highest dose often 76.9 µM), for the others: top-dose activity, negative = inhibition, hits mostly inhibitors; 0.031% of 330,000 active; AID 504842; further: on the % scale 0 is the no-effect control and ±100 the full control effect; nearly all actives have a fitted effect of over 80% in size
#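 ATPase turnover read by TR-FRET ADP competition (Eu cryptate antibody/ADP-d2, 665/590 nm): 10uM ATP final, 25nM Mm-CPN final, 30 min 37degC after 10-min compound preincubation, pH 7.4 Tris/KCl/MgCl2/DTT buffer.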
# Numbers without * were called inactive; i = inactive; ? = inconclusive; . = no result shown; ! = not active in a repeat; [ ] = dose if it differs, or a comment. Unless noted, the call rests on the fitted dose curve; in most records, active means well fitted curve in the direction sought with a large enough effect; inconclusive means small, poorly fitted or top-dose-only effect, or another doubt; inactive means no such curve, though single readings can be large; an effect the other way counts as inactive or inconclusive. Potency means the concentration at half of the fitted maximal effect.
SMILES,TDP43 rescue,FUS suppressor,ClpP mod,Abeta yeast res,aSyn rescue,MmCpn inh
Cc1ccccc1C(=O)OCC(=O)NCC1COc2ccccc2O1 (centres undefined),14µM*,.,-2%,i,14%,-3%
Cn1c(/C=N/n2cnnc2)nc2ccccc21,-6%,i,14µM*,i,-13%,1%
Cc1ccc(C)c(CNC(=O)c2sc3ncnc(N(C)C4CCCCC4)c3c2C)c1,22µM*,i,?,i,.,.
Cc1ccn2c(NC(=O)C(C)(C)Oc3ccc(Cl)cc3)c(-c3cccs3)nc2c1,28%,?,32µM*,i,9%,-2%
CN1CC2(Cc3c1ccc1ccccc31)C(=O)OC(C)(C)OC2=O,3%,i,14µM*!,i,1%,-8%
COC(=O)c1sccc1NC(=O)Nc1cc(OC)ccc1OC,18µM*,i,-2%,i,9%,0%
Cc1cccc(Nc2nnc(-c3ccc(C)c(S(=O)(=O)N4CCOCC4)c3)c3ccccc23)c1,1%,i,-20%,i,.,.
COC(=O)CSc1nc2sc3c(c2c(=O)n1-c1ccccc1)CCN(C)C3,-3%,i,18µM*,i,4%,-8%
COc1ccc(C2SCCN2C(=S)Nc2cccc(Cl)c2)cc1 (centres undefined),18µM*,.,2%,i,19%,0%
CCCCCOC(=O)c1c(N)n(CCOC)c2nc3ccccc3nc12,18µM*,i,41%,i,3%,-10%
Cc1ccc(NC(=O)COC(=O)c2ccccc2OCC(=O)Nc2ccc(Br)cc2)c(Br)c1,.,.,2%,.,-2%,.
O=C(CNC(=O)c1ccc(Br)o1)NNC(=O)c1ccc(Cl)cc1,-1%,.,22µM*,i,-1%,-3%
CCC(C)[C@H](N)c1nnc(SCc2ccc(Cl)c(Cl)c2)o1 (some centres undefined),-13%,i,0%,i,-3%,.
Cc1nc(-c2ccccc2)sc1-c1n[nH]c(=S)n1C,?,i,17%,i,4%,-11%
CCCOc1ccc(F)cc1-c1cc(C(=O)NCc2cccc(Cl)c2)[nH]n1,0%,i,-14%,i,13%,.
CN(C)C(=O)CSc1nnc(-c2cc(-c3cccs3)nc3ccccc23)o1,3%,i,25µM*,i,0%,0%
Cc1cc(C(=O)CCl)c(C)n1Cc1ccco1,10µM*,i,0%,i,-31%,0%
Nc1cccc(-c2nc3ncccc3o2)c1,20%,i,0%,i,7%,-2%
Cc1ccc(-c2cc(-c3ccc4c(c3)OCO4)c(C#N)c(N)n2)o1,0%,?,35µM*,i,8%,-4%
COCCN1C=C(C(=O)OC)C(c2ccccc2C(F)(F)F)C(C(=O)OC)=C1,0%,i,-6%,i,12%,0%
O=C(Cc1ccccc1)c1c[nH]c(C(=O)C(Cl)(Cl)Cl)c1,13µM*,i,0%,i,3%,3%
Cc1ccc(C)c(S(=O)(=O)N2CCN(C(=O)c3ccc4ccccc4n3)CC2)c1,?,?,-3%,i,-20%[1.84 µM],4%
CCOC(=O)CC(NS(=O)(=O)c1ccc2[nH]c3c(c2c1)CCCC3)c1ccccc1Cl (centres undefined),20µM*,?,-16%,i,16µM*,.
Cc1ccc(NC(=O)Cc2csc(C)n2)c(C)c1,14%,i,-1%,i,.,.
Cc1ccc(C(=O)C2CCN(CC(=O)N3CC(C)CC(C)C3)CC2)cc1 (centres undefined),.,i,.,.,.,.
CCOc1ccc(C(=O)COc2ccc(NC(C)=O)cc2)cc1,-1%,11µM*,2%,i,7%,-2%
COc1cc2cc(C(c3nnnn3C(C)(C)C)N3CCC(C)CC3)c(=O)[nH]c2cc1OC (centres undefined),0%,i,13µM*,i,.,1%
O=C(N/N=C\c1ccncc1)c1ccccc1O,-10%,i,.,i,-2%,0%
Cc1cc(=O)oc2cc(OCC(=O)N3CCCC3)ccc12,-2%,i,5%,i,-12%,0%
Cc1cccc(NC(=O)N2CCN(C(=O)c3nsc4ccccc34)CC2)c1C,27%,i,0%,i,.,.
